High-throughput results from PubChem.
Only some compounds are listed: those with a hit (about 1.4% of all), similar ones and a draw of the others.
p53 reactivation = mutant p53 re-activation in reporter cells. H1299 p53-A138V BP100-luciferase reporter, luminescence, 24 h. 320,000 tested, 0.063% active. Potency, µM (top dose mostly 92.2 µM), inactives show at the highest dose activity change, positive = activation, hits mostly activators; note: potency is the fitted concentration of half-maximal effect; % of control where 0% means no effect; nearly all actives have a fitted effect of over 45% in size
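p53-null H1299 cells stably carrying temperature-sensitive p53-A138V and a BP100-luciferase reporter were pinned with compounds (4-point, 1:5 series) and held 24 hrs at 37 deg C. Luminescence was read 10 min after detection reagent.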
ASM inhibitor = inhibitors of human secretory acid sphingomyelinase; AID 504937; 340,000 tested, 0.006% active; Potency, µM (top dose mostly 57.5 µM), for inactives: top-dose activity change, negative = inhibition, usual class: inhibitors; placental ASM, HMU-PC fluorogenic substrate, 60 min; P17405; note: potency is the fitted concentration of half-maximal effect
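qHTS format. ASM enzyme prepared from human placenta hydrolyses the fluorogenic substrate HMU-PC0 (9 uM final) over 60 min at 37 °C after a 10 min compound preincubation.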
CCT modulator = changes cytosolic chaperonin activity | purified chaperonin ATPase assay, HTRF ADP detection, 30 min | activity change, % (concentration not given with the values), hits read low | 360,000 tested, 0.3% active | AID 651819; in the data active = activity change below about -30%; note: % is set by controls: 0 for no effect and ±100 for the full control effect
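TRiC (40 or 20 nM final, by batch activity) in 30 mM Tris pH 7.4, 100 mM KCl, 5 mM MgCl2, 1 mM DTT was treated with compound at 76 uM single dose, then 10 uM ATP, 30 min at 37 °C. ADP was read by HTRF Transcreener.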
ALOX12 inh = ALOX12 (human) lipoxygenase inhibition. purified 12hLO, xylenol orange hydroperoxide absorbance. Potency, µM (highest dose often 108 µM), for the others: top-dose activity change, negative = inhibition, hits mostly inhibitors. 580,000 tested, 1.1% active; note: potency is the fitted concentration of half-maximal effect; % is set by controls: 0 for no effect and ±100 for the full control effect
Target sequence (P18054 whole entry, looked up): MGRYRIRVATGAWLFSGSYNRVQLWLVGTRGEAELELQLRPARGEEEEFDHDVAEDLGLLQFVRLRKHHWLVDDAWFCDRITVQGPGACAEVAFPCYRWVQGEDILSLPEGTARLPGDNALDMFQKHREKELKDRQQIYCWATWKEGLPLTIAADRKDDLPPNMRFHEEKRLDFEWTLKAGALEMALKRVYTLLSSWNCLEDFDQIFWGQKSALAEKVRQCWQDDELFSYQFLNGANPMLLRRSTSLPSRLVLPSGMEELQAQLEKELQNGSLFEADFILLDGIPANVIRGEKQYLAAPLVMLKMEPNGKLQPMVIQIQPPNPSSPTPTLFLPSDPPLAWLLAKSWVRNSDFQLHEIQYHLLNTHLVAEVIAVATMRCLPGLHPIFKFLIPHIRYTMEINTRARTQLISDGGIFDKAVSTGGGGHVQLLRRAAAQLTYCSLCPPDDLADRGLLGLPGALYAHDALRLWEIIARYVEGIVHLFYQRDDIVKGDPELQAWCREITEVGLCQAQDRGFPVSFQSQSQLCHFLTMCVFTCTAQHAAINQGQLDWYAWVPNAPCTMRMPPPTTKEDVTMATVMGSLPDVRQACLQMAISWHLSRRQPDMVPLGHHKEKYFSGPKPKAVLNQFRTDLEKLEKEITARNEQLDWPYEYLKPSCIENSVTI
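Purified human 12hLO at 150 nM in 25 mM Hepes, 0.01% Triton X-100, pH 7.0, preincubated 15 min at room temperature with compound. Reaction started with 40 uM arachidonic acid, 30 min at room temperature. Hydroperoxide measured by Fe-xylenol orange, 573/405 nm absorbance ratio.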
MmCpn inh = blocks the Methanococcus maripaludis chaperonin Mm-Cpn; Potency, µM (doses to about 76.9 µM), inactives show at the top dose activity, negative = inhibition, usual class: inhibitors; purified Mm-Cpn ATPase, ADP Transcreener TR-FRET; 330,000 tested, 0.031% active; AID 504842; note: potency is the fitted concentration of half-maximal effect; % is set by controls: 0 for no effect and ±100 for the full control effect; nearly all actives have a fitted effect of over 80% in size
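Eu-cryptate anti-ADP/ADP-d2 competition gives a ratio inversely related to ADP. Enzyme at 25 nM was pre-exposed to compound for 10 min, then given 10 uM ATP for 30 min, 37°C throughout.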
PINK1 modulator = modulators of PINK1 expression; Potency, µM (highest dose often 76.6 µM), for the others: top-dose activation (PINK1 increase), hits mostly activators; AID 624263; 410,000 tested, 0.2% active; PINK1 immunofluorescence, high-content cytometry, 24 h; active = well fitted activation curve with a large enough effect; inconclusive = small, poorly fitted or top-dose-only effect; cell line not stated here; note: potency is the fitted concentration of half-maximal effect; % of control where 0% means no effect; nearly all actives have a fitted effect of over 65% in size
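Measures PINK1 amount and localization on or inside mitochondria by immunofluorescence. Stable cells get compounds at 5 concentrations for 24 hours before fixation and staining; CCCP controls included.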
* marks the source's active call; other numbers are inactive results; u = inconclusive; x = no result shown; [ ] = another dose, or the depositor's remark. Unless noted, calls come from the whole dose curve; as a rule, active = well fitted curve in the direction sought with a large enough effect; inconclusive = small, poorly fitted or top-dose-only effect, or another doubt; inactive = no such curve, though single readings can be large; an effect the other way counts as inactive or inconclusive.

SMILES	p53 reactivation	ASM inhibitor	CCT modulator	ALOX12 inh	MmCpn inh	PINK1 modulator
Cc1cc(=O)oc2cc(NC(=O)Cc3ccccc3F)ccc12	x	x	x	40µM*	x	x
COc1ccc(CC(=O)N2N=C(c3cccc(Br)c3)CC2(O)C(F)(F)F)cc1 (centres undefined)	x	x	x	14µM*	x	x
COc1ccc(C(=O)c2c[nH]c(C(=O)NCc3ccco3)c2)cc1	2%	5%	1	0%	2%	6%
CC(=O)c1cccc(OCc2coc(-c3cccc(F)c3)n2)c1	x	x	x	-21%	x	x
COCc1nn2c(c1-c1ccccc1)NC(=O)CC2C(=O)Nc1ccc(F)c(F)c1 (centres undefined)	x	x	x	16%	x	x
O=C(CNC(=O)C1CCC(CNS(=O)(=O)c2ccc(F)cc2)CC1)NCc1ccccn1 (centres undefined)	x	x	x	1%	x	x
CCN1C(=O)[C@H]2[C@@H](c3ccc(-c4ccc(Cl)c(Cl)c4)c(OC)c3)N[C@@](Cc3ccccc3)(C(=O)OC)[C@H]2C1=O	13%	1%	-58*	u	-2%	0%
O=C(COC(=O)c1cnccn1)Nc1ncc(C(F)(F)F)cc1Cl	3%	9%	-4	5µM*	-1%	0%
CCC/C(=N\NC(=O)c1ccc(C(C)(C)C)cc1)c1ccccc1	x	x	x	56%	x	x
Cc1c(Cl)cccc1NC(=S)NCCc1ccc(C(F)(F)F)cc1	-4%	-4%	-1	40µM*	1%	u
COc1cc(OC)cc(C(=O)NC(=S)Nc2ccc(N3CCCC3)cc2)c1	-2%	-10%	1	45µM*	2%	14%
O=S(=O)(c1ccccc1)N1CCC(N2CCCCCC2)CC1	-10%	1%	-1	4.5µM*	1%	-3%
CC(C)(C)OC(=O)NCCc1nnc(SCc2cccc(Cl)c2)o1	-2%	-1%	2	177%	1%	2%
COc1ccc(NC(=O)c2cc(-c3ccc(C)o3)nc3ccccc23)cc1OC	u	1%	1	u	0%	3%
CCNc1ncc2nc(-c3cccs3)c(=O)n(-c3ccc(OC)cc3)c2n1	x	x	x	0%	x	9%
Cc1c(C#N)c(O)[nH]c(=O)c1N=Nc1ccc(Cl)c(C(=O)O)c1	5%	1%	-3	u	0%	-1%
COc1ccccc1Nc1ccc2c(O)cc(S(=O)(=O)O)cc2c1	x	21%	0	10µM*	x	2%
O=C(O)C(c1c[nH]c2cc(F)ccc12)N1CCN(C(c2ccccc2)c2ccccc2)CC1 (centres undefined)	x	x	x	18µM*	x	x
COc1ccc(OCc2n[nH]c(=S)n2-c2ccc(C)cc2)cc1	-1%	-1%	-2	u	3%	1%
Cc1cc2n(n1)SC(Nc1ccccc1)N2 (centres undefined)	11%	3%	-5	14µM*	-1%	0%
CCN1CCc2c(sc(NC(=O)Nc3ccc(Cl)c(Cl)c3)c2C(N)=O)C1	2%	86%	-3	u	-6%	14µM*
CCOC(=O)Cn1cc(/C=C2\SC(=O)N(C)C2=O)c2ccccc21	x	x	x	-23%	x	x
CC/C(=N\NC(=S)Nc1ccc(OC)cc1)c1ccc(OC(F)F)cc1	5%	-15%	-1	35µM*	0%	2%
N#CC(C(=O)Nc1ccccc1)C(=O)c1ccccc1Cl (centres undefined)	x	x	x	60%	x	x
Fc1cccc(F)c1CN1CCN(c2ncccn2)CC1	-2%	2%	2	-9%	2%	15%[38.3 µM]
SMILES	p53 reactivation	ASM inhibitor	CCT modulator	ALOX12 inh	MmCpn inh	PINK1 modulator
Cc1c(CCl)cc(C(=O)O)cc1CCl	x	x	x	5.6µM*	x	x
Cc1ccc(CN(c2ccc(C(=O)N3CCCCCC3)cc2)S(C)(=O)=O)cc1	x	x	x	6%	x	x
O=c1cc(C(F)(F)F)[nH]c(=S)[nH]1	x	x	x	0.79µM*	x	x
CC(C)C(=O)N1Cc2ccccc2CC2(CCCN2Cc2ccncc2)C1 (centres undefined)	x	x	x	3%[6.33 µM]	x	x
Cc1cc(NS(=O)(=O)c2ccc(NC(=S)NC(=O)c3ccc(Cl)cc3Cl)cc2)no1	x	-20%	0	32µM*	x	1%
CCn1c(NC(=S)Nc2ccccc2)nc2ccccc21	7%	-2%	-3	u	-8%	2%
Cn1nnc(NC(=S)NC(=O)c2cccs2)n1	11%	0%	3	u	-7%	1%
CC(=O)NCCNc1nc(NC(C)C)nc2cc(-c3ccccc3)sc12	x	x	-1	u	x	1%
C/C(=N\NC(=S)NCCc1ccccc1)c1cccs1	u	-1%	-3	45µM*	1%	1%
Cc1c(N/N=C(\C#N)C(=O)c2ccc(Cl)cc2)c(=O)n(-c2ccccc2)n1C	18%	-4%	0	8.9µM*	-1%	2%
COc1ccc(CSC(=S)NNc2ccccc2)cc1	x	x	0	22µM*	x	u
Cc1ccc(NC(=S)N/N=C2/CCCCc3ccccc32)cc1	26%	-1%	1	32µM*	1%	3%
Cc1ccc(C2C=C(c3ccc(Cl)cc3)Nc3nc(NC(=O)c4ccco4)nn32)cc1 (centres undefined)	x	x	x	22µM*	x	-1%
Cc1cccc(Nc2nc3ccccc3nc2NS(=O)(=O)c2cccc(Cl)c2)c1	x	x	x	-13%	x	x
O=C(/C=C/c1ccc(O)c(O)c1)NC(=O)c1ccccc1O	x	-14%	-1	40µM*	-8%	0%
Cc1cc2ccccn2c1C(=O)c1ccc(Cl)cc1	1%	-17%	-2	0%	-3%	u
COc1cc(CNc2ccccc2SC)cc(OC)c1OC	-1%	-2%	-2	45µM*	1%	3%[38.3 µM]
CC1(C)CC(=O)C2=C(C1)Nc1ccccc1NC2c1cccc(F)c1 (centres undefined)	-23%	-1%	1	11µM*	0%	-1%
C#CCNC(=O)c1ccccc1NCC(=O)Nc1ccccc1OC(F)F	x	x	x	-2%	x	x
O=C(c1ccc(Cl)s1)N1CCN(c2cccc(C(F)(F)F)c2)CC1	x	x	x	11%	x	x
Cc1ccc(C2=NOC(=O)/C2=C\C=C\c2ccccc2)cc1	-10%	0%	-4	1.1µM*	1%	-1%
Nc1ccsc1C(=O)N1CCC2(CCC(=O)N(CC3CCCO3)C2)CC1 (centres undefined)	x	x	x	7.9µM*	x	x
O=C(COc1ccccc1Cl)Nc1cccc(-c2nc3ccccc3o2)c1	x	x	x	4%	x	x
S=C(NC1CCCCC1)NN(c1ccccc1)c1ccccc1	5%	-1%	0	40µM*	2%	8%
COc1ccc(-c2csc(N3C(=O)CNC3=S)n2)cc1	16%	1%	0	-12%	-2%	2%
